Drawing on PubChem BioAssay (NCI), this text covers growth inhibition for nine compounds.

Experiment [1] can be described thus: NCI Yeast Anticancer Drug Screen. Data for the rad50 strain (AID 155).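 Further: 0% = growth of vehicle-only cultures of the same strain.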 The settings on record: S. cerevisiae rad50 strain growth inhibition, stronger effect = higher value. A digest of the protocol: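 Inhibition values express reduced yeast growth in compound-treated cultures relative to vehicle-treated controls.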
The nature of experiment [2]: NCI Yeast Anticancer Drug Screen. Data for the mec2-1 strain (AID 157). The settings on record: S. cerevisiae mec2-1 strain, stronger effect = higher value. A digest of the protocol: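 Cells of the genetically defined mec2-1 yeast strain are incubated with test compound. Inhibition of growth is calculated against vehicle-treated controls.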
Experiment [3] is described as follows: NCI Yeast Anticancer Drug Screen. Data for the sgs1 mgt1 strain (AID 161).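 Further: 0% = growth of cultures given vehicle only.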 The conditions noted are these: S. cerevisiae sgs1 mgt1 strain, stronger effect = higher value. A digest of the protocol: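 Read-out: growth inhibition vs vehicle controls. Cells: mutant yeast strain deficient in DNA damage repair.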
Experiment [4] is described as follows: NCI Yeast Anticancer Drug Screen. Data for the cln2 rad14 strain (AID 165).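 Further: 0% = growth equal to vehicle treated cultures.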 The settings on record: S. cerevisiae cln2 rad14 strain, stronger effect = higher value. In short, it runs like this: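 The screen exposed genetically defined yeast (cln2 rad14) to test compounds and scored growth inhibition relative to vehicle-treated controls.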
A short description of experiment [5]: NCI Yeast Anticancer Drug Screen. Data for the bub3 strain (AID 167). The settings on record: S. cerevisiae bub3 mutant strain, stronger effect = higher value. In short, it runs like this:
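Steps: expose the mutant yeast strain to compound; grow alongside vehicle-treated cultures; measure growth; express inhibition against the vehicle cultures.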

Experiment [6] is described as follows: NCI Yeast Anticancer Drug Screen. Data for the mlh1 rad18 strain (AID 175). The conditions noted are these: S. cerevisiae mlh1 rad18 strain growth inhibition, stronger effect = higher value. A digest of the protocol:
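Compound-treated yeast growth, normalised to vehicle controls. Strain bears defined DNA repair mutations.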

[7] abbreviates: at 5.0 µM (retest, dose inferred, filed as 0.5).
[8] abbreviates: at 50.0 µM (retest, dose inferred, filed as 5.0).

Each structure is given as a SMILES string. About 79,000 compounds went through this panel and 15% of them were active in at least one assay; those are over-represented in the sample as a whole. Values without a mark were called inactive. The source made the active and inactive calls. No stated cut-off is given here; in the data, active means growth inhibition above about 70%; inactive means the rest. Where a SMILES comes first, the peptide text is derived from it. [ ]: non-standard residue; d: D form. The star is where a group is joined. Phe(4-NO2) = N[CH](Cc1ccc([N+](=O)[O-])cc1)C(=O)O; Boc = CC(C)(C)OC(=O)*

For `CCCCOS(=O)(=O)c1ccc(C)cc1`, the growth inhibition in experiment [1] (setting [7]) was -7%; in experiment [1] (setting [8]), 15%; in experiment [1] (at 50.0 µM), 9.1%; in experiment [2] (setting [7]), -4%; in experiment [2] (setting [8]), -22%; in experiment [2] (at 50.0 µM) it was -82.3%. Besides, the growth inhibition in experiment [3] (setting [7]) is -8%; in experiment [3] (setting [8]) it was 7%; in experiment [3] (at 50.0 µM) it was -9.45%; in experiment [4] (setting [7]), 1%; in experiment [4] (setting [8]) it was -15%; in experiment [4] (at 50.0 µM) it was 25.1%. Besides, the growth inhibition in experiment [5] (setting [7]) is -16%; in experiment [5] (setting [8]), -39%; in experiment [5] (at 50.0 µM) it was -23.5%; in experiment [6] (setting [7]), -6%; in experiment [6] (setting [8]), -4%; in experiment [6] (at 50.0 µM) it was -3.55%.

With `O=C(O)c1c2c(cc3c1CC1(Cc4ccccc4C1=O)C3)CCC2` (configuration not stated), the growth inhibition is 7% in experiment [1] (setting [7]); 7% in experiment [1] (setting [8]); 81.2% (active) in experiment [1] (at 50.0 µM); 21% in experiment [2] (setting [7]); 21% in experiment [2] (setting [8]); 89% (active) in experiment [2] (at 50.0 µM). The growth inhibition is 20% in experiment [3] (setting [7]); 20% in experiment [3] (setting [8]); 84.8% (active) in experiment [3] (at 50.0 µM); -10% in experiment [4] (setting [7]); -10% in experiment [4] (setting [8]); 84.2% (active) in experiment [4] (at 50.0 µM). In addition, the growth inhibition in experiment [5] (setting [7]) is 16%; in experiment [5] (setting [8]) it was 16%; in experiment [5] (at 50.0 µM) it was 84.2% (active); in experiment [6] (setting [7]) it was 24%; in experiment [6] (setting [8]), 24%; in experiment [6] (at 50.0 µM), 77.9% (active).

In the case of `CCCCCCCCCCCCNC(=O)c1ccc[n+](Cc2ccc(Cl)c(Cl)c2)c1`, the growth inhibition in experiment [1] (setting [7]) was 99% (active); in experiment [1] (setting [8]), 98% (active); in experiment [1] (at 50.0 µM), 99% (active); in experiment [2] (setting [7]) it was 100% (active); in experiment [2] (setting [8]) it was 99% (active); in experiment [2] (at 50.0 µM) it was 99% (active). The growth inhibition in experiment [3] (setting [7]) is 99% (active); in experiment [3] (setting [8]) it was 98% (active); in experiment [3] (at 50.0 µM), 98.8% (active); in experiment [4] (setting [7]), 99% (active); in experiment [4] (setting [8]), 99% (active); in experiment [4] (at 50.0 µM), 98.2% (active). Moreover, the growth inhibition in experiment [5] (setting [7]) was 98% (active); in experiment [5] (setting [8]), 98% (active); in experiment [5] (at 50.0 µM), 97.8% (active); in experiment [6] (setting [7]), 99% (active); in experiment [6] (setting [8]), 99% (active); in experiment [6] (at 50.0 µM), 98.7% (active).

As for `CNC(=O)CCC(NC(=O)OC(C)(C)C)C(=O)NC(Cc1ccc([N+](=O)[O-])cc1)C(=O)NCC(=O)NC` (configuration not stated) (Boc-Glu(NHMe)-[Phe(4-NO2)]-Gly-NHMe; configuration not given here), the growth inhibition in experiment [1] (setting [7]) is 9%; in experiment [1] (setting [8]) it was -1%; in experiment [1] (at 50.0 µM) it was -5.5%; in experiment [2] (setting [7]), -3%; in experiment [2] (setting [8]) it was 2%; in experiment [2] (at 50.0 µM), -1.65%. Also, the growth inhibition in experiment [3] (setting [7]) is -7%; in experiment [3] (setting [8]), 3%; in experiment [3] (at 50.0 µM), 8.8%; in experiment [4] (setting [7]), -4%; in experiment [4] (setting [8]) it was 4%; in experiment [4] (at 50.0 µM) it was 37.6%. Further, the growth inhibition in experiment [5] (setting [7]) was -15%; in experiment [5] (setting [8]) it was -1%; in experiment [5] (at 50.0 µM), -1.9%; in experiment [6] (setting [7]), -9%; in experiment [6] (setting [8]) it was 6%; in experiment [6] (at 50.0 µM) it was -8.8%.

For the compound `CCN(CC)CCSCCCNc1cc(C)nc2c1ccc1c2ccc2c(NCCCSCCN(CC)CC)cc(C)nc21`, the growth inhibition in experiment [1] (setting [7]) was 5%; in experiment [1] (setting [8]), 92% (active); in experiment [1] (at 50.0 µM), 97.3% (active); in experiment [2] (setting [7]), 3%; in experiment [2] (setting [8]), 70% (active); in experiment [2] (at 50.0 µM), 97.4% (active). Also, the growth inhibition in experiment [3] (setting [7]) was -2%; in experiment [3] (setting [8]), 49%; in experiment [3] (at 50.0 µM) it was 97.8% (active); in experiment [4] (setting [7]), -3%; in experiment [4] (setting [8]) it was 42%; in experiment [4] (at 50.0 µM), 72.5% (active). In addition, the growth inhibition in experiment [5] (setting [7]) is 4%; in experiment [5] (setting [8]), 67%; in experiment [5] (at 50.0 µM) it was 94.4% (active); in experiment [6] (setting [7]), 8%; in experiment [6] (setting [8]), 94% (active); in experiment [6] (at 50.0 µM), 95.8% (active).

As for `N#CC1Sc2ccccc2N1C(=O)c1ccccc1` (configuration not stated), the growth inhibition in experiment [1] (setting [7]) was -2%; in experiment [1] (setting [8]) it was 3%; in experiment [1] (at 50.0 µM), 96.6% (active); in experiment [2] (setting [7]), -15%; in experiment [2] (setting [8]) it was -6%; in experiment [2] (at 50.0 µM) it was 91% (active). For the same compound, the growth inhibition in experiment [3] (setting [7]) was -2%; in experiment [3] (setting [8]), -19%; in experiment [3] (at 50.0 µM), 93% (active); in experiment [4] (setting [7]), -12%; in experiment [4] (setting [8]), -19%; in experiment [4] (at 50.0 µM), 78% (active). Besides, the growth inhibition in experiment [5] (setting [7]) was -10%; in experiment [5] (setting [8]) it was 4%; in experiment [5] (at 50.0 µM), 84.2% (active); in experiment [6] (setting [7]) it was -12%; in experiment [6] (setting [8]), -5%; in experiment [6] (at 50.0 µM), 98% (active).

As to `CCCCCC/C=C1\CCC(CN2CCOCC2)C1=O` (configuration not stated), the growth inhibition in experiment [1] (setting [7]) is 53%; in experiment [1] (setting [8]) it was 96% (active); in experiment [1] (at 50.0 µM) it was 81.7% (active); in experiment [2] (setting [7]) it was 23%; in experiment [2] (setting [8]), 97% (active); in experiment [2] (at 50.0 µM), 52%. The growth inhibition in experiment [3] (setting [7]) was 16%; in experiment [3] (setting [8]), 96% (active); in experiment [3] (at 50.0 µM), 79.7% (active); in experiment [4] (setting [7]), 25%; in experiment [4] (setting [8]), 79% (active); in experiment [4] (at 50.0 µM) it was 63%. Further, the growth inhibition in experiment [5] (setting [7]) was 48%; in experiment [5] (setting [8]), 98% (active); in experiment [5] (at 50.0 µM), 82.5% (active); in experiment [6] (setting [7]) it was 59%; in experiment [6] (setting [8]) it was 97% (active); in experiment [6] (at 50.0 µM) it was 74.8% (active).

For `C/C(=N\O)c1ccc2cc(Br)c3ccccc3c2c1`, the growth inhibition in experiment [1] (setting [7]) was 12%; in experiment [1] (setting [8]), 98% (active); in experiment [1] (at 50.0 µM) it was 96.2% (active); in experiment [2] (setting [7]), 1%; in experiment [2] (setting [8]), 98% (active); in experiment [2] (at 50.0 µM), 97.4% (active). Moreover, the growth inhibition in experiment [3] (setting [7]) was -1%; in experiment [3] (setting [8]) it was 98% (active); in experiment [3] (at 50.0 µM) it was 98% (active); in experiment [4] (setting [7]), -20%; in experiment [4] (setting [8]), 96% (active); in experiment [4] (at 50.0 µM), 96% (active). Moreover, the growth inhibition in experiment [5] (setting [7]) was 8%; in experiment [5] (setting [8]) it was 98% (active); in experiment [5] (at 50.0 µM) it was 95.5% (active); in experiment [6] (setting [7]), 3%; in experiment [6] (setting [8]), 98% (active); in experiment [6] (at 50.0 µM), 96.7% (active).

Regarding `C[CH2][Sn]([CH2]C)([O]C(=O)c1cc(OC)c(OC)c(OC)c1)[O][Sn]([CH2]C)([CH2]C)[O]C(=O)c1cc(OC)c(OC)c(OC)c1`, the growth inhibition is 33% in experiment [1] (setting [7]); 79% (active) in experiment [1] (setting [8]); 1.2% in experiment [1] (at 50.0 µM); 30% in experiment [2] (setting [7]); 91% (active) in experiment [2] (setting [8]); 12.7% in experiment [2] (at 50.0 µM). The growth inhibition is 31% in experiment [3] (setting [7]); 85% (active) in experiment [3] (setting [8]); 23.6% in experiment [3] (at 50.0 µM); 8% in experiment [4] (setting [7]); 61% in experiment [4] (setting [8]); 21.9% in experiment [4] (at 50.0 µM). Moreover, the growth inhibition in experiment [5] (setting [7]) is 36%; in experiment [5] (setting [8]), 94% (active); in experiment [5] (at 50.0 µM), 9.15%; in experiment [6] (setting [7]) it was 27%; in experiment [6] (setting [8]) it was 85% (active); in experiment [6] (at 50.0 µM) it was 61%.
